Screening data: PubChem BioAssay, The Scripps Research Institute Molecular Screening Center
In the library only some 3.5% were active in any assay of this set; here they are far more common.
MITF primary: MITF inhibitors, primary screen, biochemical, AlphaScreen, human; AlphaScreen MITF homodimerization, bead proximity signal; inhibition, % at 2.6 µM; 0.91% of 650,000 active; AID 1259374, 2018; in the data active means inhibition above about 50%;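 further: 0% = vehicle wells with protein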
TEAD-YAP block: TEAD-YAP interaction inhibition, primary screen, TEAD-YAP interaction inhibitor project, luminescence, HEK-TIYL cells; 1.4% of 640,000 active; inhibition, % at 9.12 µM; TEAD-Gal4/YAP UAS-luciferase luminescence; in the data active means inhibition above about 32%;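 further: 0% = median of test compound wells and 100% = reference inhibitor wells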
GPR151 activ: activators of human GPR151, primary screen, cell-based, PathHunter beta-arrestin, luminescence. activation, % at 11.2 µM. PathHunter beta-arrestin GPR151 cells. 1% of 650,000 active. G-protein coupled receptor 151 (Homo sapiens), Q8TDV0. AID 1508602, 2020; in the data active means activation above about 4.9%;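 further: 0% = median of compound wells and 100% = cells with positive control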
FBW7 act: FBW7 E3 ligase activators, primary screen, biochemical, AlphaScreen, human. AlphaScreen FBW7–phospho-cyclin E peptide binding, activator screen. 0.13% of 650,000 active. normalized activity (activation), % at 26.1 µM; in the data active means normalized activity above about 1.9%;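 further: purified mutant Fbw7 with reduced substrate affinity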
MITF inh conf: MITF inhibitors, retest of hits, confirmation, biochemical, AlphaScreen, triplicate. shares compounds with MITF primary. AlphaScreen MITF homodimerization, biotin/His-MITF beads. inhibition, % at 2.6 µM. 16% of 4,700 active. AID 1259372, 2018;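 active means inhibition above a cutoff derived from the DMSO control wells, cut at about 28% in these data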;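 further: 0% = MITF dimer wells with DMSO only; inhibitors lower the bead chemiluminescence by keeping MITF from dimerizing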
AS interf DR: AlphaScreen optical interference compounds, dose response, counter-screen, biochemical, HTS; IC50, µM; 6% of 480 active; shares compounds with MITF primary; AlphaScreen optical interference counterscreen, cell-free; AID 1259373, 2018; call rule not given here
AlphaScreen intf2: AlphaScreen optical interference compounds, counter-screen for MITF inhibitor project, biochemical, triplicate; shares compounds with MITF primary; LysRS AlphaScreen counterscreen, signal interference; inhibition, % at 2.6 µM; 7.6% of 4,700 active; AID 1259376, 2018;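 active means inhibition above a cutoff derived from the DMSO control wells, cut at about 30% in these data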
* marks the source's active call; other numbers are inactive results; . = no result given.

SMILES	MITF primary	TEAD-YAP block	GPR151 activ	FBW7 act	MITF inh conf	AlphaScreen intf2	others
CCC1CCCCN1C(=O)Cn1nc(C)n2c(cc3ccsc32)c1=O (stereo unspecified)	61*	4	0	0	6	15
CCCn1c(=O)c2c(nc3n2CCCN3c2ccccc2)n(C)c1=O	7	7	-3	0	.	.
Clc1ccc(CN2CCN(C3CCCCC3)CC2)cc1	67*	-9	0	0	5	17
Cc1csc(-c2cc3ccccc3oc2=O)n1	67*	-25	-7	0	13	10
O=C(Nc1ccc2c(c1)CN(Cc1cccnc1)CC2)C1CCCO1 (stereo unspecified)	12	0	0	0	.	.
C/C(=N\Nc1nc2ccccc2[nH]1)c1cccnc1	-4	-17	1	0	.	.
c1coc(CN2CCN(C3CCCCC3)CC2)c1	64*	-2	0	0	7	2
COc1ccc(CN2CCC(N3CCCCC3)CC2)cc1	54*	-10	-1	0	16	-12
COC(=O)CCCC[C@H]1SC[C@H]2NC(=O)N[C@]21O	84*	-2	1	-1	107*	92*
COc1ccc(S(=O)(=O)N2CCC(N3CCN(C)CC3)CC2)cc1	73*	5	-1	0	2	6
CC(=O)Nc1ccc(-c2ccncc2-c2ccc(S(N)(=O)=O)cc2)cc1	55*	-1	0	0	47*	38*
CCCn1c(SC(C(=O)NC(N)=O)C(C)C)nc2ccccc2c1=O (stereo unspecified)	55*	3	-1	0	19	10
Cc1ncn(-c2ccc(Nc3nccc(-c4ccc(NS(C)(=O)=O)cc4)n3)cc2)n1	-12	12	1	0	.	.
COc1ccc(OC)c(/C=C/c2[nH]c(=O)[nH]c(=O)c2[N+](=O)[O-])c1	3	-1	2	0	.	.
COc1ccc(CCN2C(=O)CC(C(=O)Nc3ccc(F)cc3)SC2=Nc2ccc(Cl)cc2)cc1OC (stereo unspecified)	15	3	1	0	.	.
CC(C)(C)n1ccc(P(=O)(O)c2ccn(C(C)(C)C)c2)c1	-6	5	0	0	.	.
Cc1ccc(S(=O)(=O)Cn2nnnc2CN2CCOCC2)cc1	64*	-6	-1	0	10	10
CCCCC(CCCC)(Nc1ccc(F)c(F)c1)C(=O)NNc1ccccc1	61*	3	-1	0	-3	0
O=C1NN(c2ccc(F)c(Cl)c2)C(=O)/C1=C\c1ccc(Br)cc1	19	7	-1	1	.	.
COCCn1c(C)cc(C2=NNC(=Nc3cccc(C)c3)SC2)c1C	13	25	1	0	.	.
O=C(c1cc(F)c(F)cc1F)N1CCN2C(=O)[C@@H]3CCCN3C(=O)[C@H]2C1	-2	-6	0	0	.	.
CCN1CCN(C(c2ccc(C)cc2)c2nnnn2C(C)(C)CC)CC1 (stereo unspecified)	52*	-3	0	0	7	21
Cc1nn(CC(=O)c2ccc(F)c(F)c2)c(C)c1[N+](=O)[O-]	7	-13	-1	0	.	.
CN(CC1CCCCN1C)C(=O)CC1(c2ccccc2)CC(=O)N(Cc2ccncc2)C1=O (stereo unspecified)	-14	-3	0	0	.	.
COc1ccccc1C(=O)N/C(=C\c1ccc([N+](=O)[O-])cc1)C(=O)Nc1ccccc1Cl	-2	13	1	0	.	.
CCCCOc1ccc(/C=C2\C(=O)ON=C2c2ccc(Cl)cc2)cc1	24	9	-1	0	.	.
